# Laboratory results as given in PubChem BioAssay (Tox21).
# A number with no mark means an inactive call. Activity calls are given as the source filed them. Calls come from the whole dose curve; as a rule, active = well fitted curve in the direction sought with a large enough effect in the repeat runs; inconclusive = weak or mixed curves; inactive = flat fitted curve, though single readings scatter.
# Assay: qHTS assay to test for compound auto fluorescence at 590 nm (red) in HEK293 cells (AID 720679)
# Details: red autofluorescence 540/590 nm; series mostly up to 91.3 µM; fluorescence, % of fluorescent control: at the top concentration
# From the text: National Center for Advancing Translational Sciences [NCATS]
# NIH Chemical Genomics Center [NCGC]
# U.S. Environmental Protection Agency [EPA]
# National Institutes of Environmental Health Sciences [NIEHS]
# National Toxicology Program [NTP]
# U.S. Food and Drug Administration [FDA]
# Compound auto fluorescence often interferes with screening of the compound library against various biological targets and signaling pathways. Some of these compounds may have fluorophoric properties. Such properties may interfere with the assay outputs resulting in false positives and/or negatives. To decrease such complications and ensure the compound activities are relevant in terms of biological response, the Tox21 10K compound library was screened for auto fluorescence.
# From the fluorophores used as reporter signals in our screening assays, the auto fluorescence equivalencies of compounds against three fluorophores have been evaluated: Triamterene, Fluorescein and Rose Bengal sodium for blue, green and red fluorescence, respectively. The fluorescence intensities were measured using Excitation/Emission wavelengths at 405/460nm, 485/535nm and 540/590nm for blue, green and red labels, respectively. This assay includes the red fluorescence data.
# Tox21 Assay Protocol Summary:
# 2,000 HEK293 cells in 5 uL of culture medium containing 10% dialyzed FBS per well were dispensed into black wall/clear bottom 1536-well plates using a Multidrop Combi Dispenser (Thermo Scientific). The assay plates were incubated for 4-5 hr at 37C to allow cell attachment to the well bottom, followed by the transfer of 23 nL compound or DMSO vehicle by a pintool work station (Kalypsys, San Diego, CA). After the assay plates were incubated overnight at 37C and 5% CO2, fluorescence intensities in the assay plates were measured by an Envision (PerkinElmer, Shelton, CT) plate reader using three labels for measuring blue, green and red fluorescence at […] 460, 535 and 590nm respectively.
# % is set by controls: 0 for no effect and ±100 for the full control effect.
Structure (SMILES),"fluorescence, % of fluorescent control",outcome
CC(=O)OCCc1ccccc1,0.121%,–
CNCC[C@@H](Oc1ccccc1C)c1ccccc1,-0.294% [at 46 µM],–
NC1CCN(c2nc3c(cc2F)c(=O)c(C(=O)O)cn3-c2ccc(F)cc2F)C1 (stereo not given),0.0488% [at 46 µM],–
CN1CCN(C2=Nc3ccccc3Sc3ccc(Cl)cc32)CC1,0.0711% [at 46 µM],–
OCCC1CCCCN1 (stereo not given),0.231%,–
CC(=O)N(O)CCCCCNC(=O)CCC(=O)N(O)CCCCCNC(=O)CCC(=O)N(O)CCCCCN,-0.043% [at 18.6 µM],–
CCN(CC)C(C)CN1c2ccccc2Sc2ccccc21 (stereo not given),-0.0946% [at 18.6 µM],–
CN(C)C/C=C(/c1ccc(Br)cc1)c1cccnc1,0.015% [at 46 µM],–
NCc1ccccc1,-0.967%,–
O=C(O)Cc1sc(-c2ccccc2)nc1-c1ccc(Cl)cc1,–,inactive
CCN1CCC[C@H]1CNC(=O)c1c(OC)ccc(Br)c1OC,-0.13% [at 46 µM],–
CCCOc1ccc2nc(NC(=O)OC)[nH]c2c1,-0.0194% [at 46 µM],–
Cc1ccccn1,–,inactive
CCOC(=O)C1=C(C)NC(C)=C(C(=O)OC)C1c1cccc([N+](=O)[O-])c1 (stereo not given),-0.0788% [at 46 µM],–
Nc1cnn([C@@H]2O[C@H](CO)[C@@H](O)[C@H]2O)c(=O)n1,-0.177%,–
CC(C)(C)c1cc(CO)cc(C(C)(C)C)c1O,0.24% [at 95.7 µM],–
Cc1c(Cn2ccnc2)c2ccccc2n1CCC(=O)O,0.163% [at 46 µM],–
CC(C)(C)c1cc(CCC(=O)OCC(COC(=O)CCc2cc(C(C)(C)C)c(O)c(C(C)(C)C)c2)(COC(=O)CCc2cc(C(C)(C)C)c(O)c(C(C)(C)C)c2)COC(=O)CCc2cc(C(C)(C)C)c(O)c(C(C)(C)C)c2)cc(C(C)(C)C)c1O,-0.0347% [at 46 µM],–
CC1(C)CCC(C)(C)c2cc(NC(=O)c3ccc(C(=O)O)cc3)ccc21,-1.04% [at 46 µM],–
O=C=NC1CCC(CC2CCC(N=C=O)CC2)CC1 (stereo not given),-0.0163%,–

Structure (SMILES),"fluorescence, % of fluorescent control",outcome
CCN(CC)CCOC(=O)C1(c2ccccc2)CCCC1,-0.326% [at 46 µM],–
CCCCC(CC)COCCCN (stereo not given),-0.484%,–
CN(C)CC/C=C1\c2ccccc2COc2ccccc21,-0.298% [at 46 µM],–
Cc1ccc(C(C)c2ccc(C)c(C)c2)cc1C,0.0172%,–
Cc1ccc(C(N)=O)cc1N,-0.189%,–
O=C1CCCCCO1,-0.243%,–
CC1(C)[C@H]2CC[C@]1(C)[C@H](O)C2,–,inactive
OCC1CC2CC1C1CCC(CO)C21 (stereo not given),-0.135%,–
O=C(O)c1cccc(N(Cc2cccnc2)c2ccc(OC(F)F)c(OC(F)F)c2)c1,0.0187%,–
CCCCOC(=O)c1ccccc1C(=O)OCC(CC)CCCC (stereo not given),0.109%,–
C#CCOC(=O)[C@@H](C)Oc1ccc(Oc2ncc(Cl)cc2F)cc1,-0.0391%,–
CC(=O)NCCCS(=O)(=O)O,–,inactive
C=C(C)C(=O)OC(C)C,0.345%,–
CC(=O)/C=C/C1C(C)=CCCC1(C)C (stereo not given),-0.583%,–
O=C(NS(=O)(=O)/C=C/c1cccs1)c1ccc(F)cc1Br,0.157%,–
O=CNc1ccccc1,0.286%,–
CCCCOCCOCCOCCOCCO,0.0444%,–
CC(=O)O[C@@H]1C(=O)O[C@@H]2[C@H]1OC(=O)[C@@H]2OC(C)=O,-0.387% [at 46 µM],–
O=c1c2ccccc2nnn1CCl,0.469%,–
SC1CCCC1,0.193%,–
